Some targets named below: IGFBP7; IGLL1; IGFBP3; IFT52; IKBKAP; IL7; IPO9; ITFG1; JOSD1; JMJD8; JDP2; JMJD1C; JAM3; KCND2; KCNK6; KCNJ4; KCNK12.
Holding throughout (test): pooled miR-30 sensor sort-seq; sequence = guide strand
Details in all cases: shRNA
Note: reference of the scale not given here.

With TGTCCTTTGAACTCCATAGTGA, in the experiment with IGFBP7, the sensor-assay potency score (higher = more potent) was -0.0168.

AGACACACCAGTGTAGCCTTGT: the sensor-assay potency score (higher = more potent) with IGLL1 was -0.487.

In the case of TTTAGCATGCCCTTTCTTGATG, the sensor-assay potency score (higher = more potent) in the experiment with IGFBP3 was -1.17.

Turning to TCCATGACTACTTTTAACCATG, the sensor-assay potency score (higher = more potent) with IGFBP7 is -1.58.

Consider TAGTCAACTTTGTAGCGCTGGC, for which, in the experiment with IGFBP3, the sensor-assay potency score (higher = more potent) was -0.23.

In the experiment with IGFBP7, TTTATTTTGTATTTCTCTGTGT gave a sensor-assay potency score (higher = more potent) of 0.392.

TACTTGTTGTTGCTCTGTTTGG: in the experiment with IGLL1, the sensor-assay potency score (higher = more potent) is -0.977.

On to TACTTATCCACACACCAGCAGA, for which the sensor-assay potency score (higher = more potent) with IGFBP3 was -1.2.

In the case of TTCATGTTTCACATTTAGCTGC, the sensor-assay potency score (higher = more potent) with IFT52 was -0.162.

As for TTCTTCTGTTGATCTTTGGTGG, in the experiment with IKBKAP, the sensor-assay potency score (higher = more potent) was -0.174.

In the case of TTGTTGTTGCTCTGTTTGGAGG, the sensor-assay potency score (higher = more potent) with IGLL1 is -1.19.

As for TGCTCTGCGATGCAGCTGTTGG, the sensor-assay potency score (higher = more potent) in the experiment with IGLL1 was -1.49.

For the sequence TATCTGTGCTCTGAGACTCGTA, the sensor-assay potency score (higher = more potent) with IGFBP3 is -0.405.

Regarding TATGGAAGGACCTTGCTCGCAG, the sensor-assay potency score (higher = more potent) with IGFBP7 was found to be 0.0924.

Take TATAACTAAAGTGTTAGTGGAT: the sensor-assay potency score (higher = more potent) with IGFBP7 turned out to be 0.0715.

In the experiment with IGFBP7, ATATTCTCCAGCATCTTCCTTA registered a sensor-assay potency score (higher = more potent) of 0.0623.

Regarding TATTCTTCTAGTAAAAAGTTAA, the sensor-assay potency score (higher = more potent) with IFT52 was -1.44.

With TTGATGATGATTATCTTTGAAT, the sensor-assay potency score (higher = more potent) with IGFBP3 was -0.974.

Regarding TCAGGTAGCTGCTGGCCGCGTA, the sensor-assay potency score (higher = more potent) in the experiment with IGLL1 is -0.554.

TAGAGGAGATACCAGCACCCAG: the sensor-assay potency score (higher = more potent) with IGFBP7 was -1.77.

Turning to TTATTTTGTATTTCTCTGTGTA, the sensor-assay potency score (higher = more potent) with IGFBP7 stood at 0.738.

On to TTGGGCTGACTTAAAACGGTGA, for which the sensor-assay potency score (higher = more potent) with IGLL1 was -0.209.

Turning to ATCTGTGCTCTGAGACTCGTAG, the sensor-assay potency score (higher = more potent) with IGFBP3 is -0.551.

Turning to TAGCCTTGTTGGCTTGGAGCTC, in the experiment with IGLL1, the sensor-assay potency score (higher = more potent) is -0.995.

TTGCACACGCACACGCCGCTTA: in the experiment with IGFBP7, the sensor-assay potency score (higher = more potent) was -0.533.

Consider TTCTTCAGTACACTTATTGGTA, for which the sensor-assay potency score (higher = more potent) with IFT52 is -0.369.

In the case of TAGTCTTGATGTGTGATCTTTA, the sensor-assay potency score (higher = more potent) in the experiment with IGFBP7 is -0.24.

In the case of TGGACCGGCTGCTTCCTCCAGG, the sensor-assay potency score (higher = more potent) in the experiment with IGLL1 is -1.11.

With TTGTAATAGTCTCTTTAGGAAA, the sensor-assay potency score (higher = more potent) with IL7 is -1.6.

With TTACAGAGTGCCACAGAGCTGA, the sensor-assay potency score (higher = more potent) with IPO9 is -0.313.

On to TAACTTTAACAAAATAAGCATC, for which the sensor-assay potency score (higher = more potent) with ITFG1 was -1.35.

Turning to TTTTTCTCTATCATCTGCTTTC, the sensor-assay potency score (higher = more potent) with ITFG1 is -0.602.

The sequence TTTAGAAACTTCCTGAGCTCGC came in with a sensor-assay potency score (higher = more potent) with JOSD1 of 0.218.

In the experiment with JMJD8, TACGACCGTAGATCACTTCTGA had a sensor-assay potency score (higher = more potent) of 0.324.

As for TACTGTATCACATCGAGTGATT, the sensor-assay potency score (higher = more potent) with JDP2 was -0.618.

Turning to TTTATCTCTAGAACTCTTCCTT, in the experiment with JMJD1C, the sensor-assay potency score (higher = more potent) amounted to 0.72.

On to TTTCCTTCGCTCCTCTTCCTCA, for which the sensor-assay potency score (higher = more potent) with JDP2 is -0.612.

As for TATCTTGTCAACATCTTTCCCA, the sensor-assay potency score (higher = more potent) with JMJD1C was 0.56.

Take TACTGCTGCACGAACTCCGCGT: the sensor-assay potency score (higher = more potent) with JMJD8 was -0.255.

TTTTAGAAACTTCCTGAGCTCG: the sensor-assay potency score (higher = more potent) in the experiment with JOSD1 was -0.609.

As for TTAACTTGTTATCTGTGCCTAC, the sensor-assay potency score (higher = more potent) in the experiment with JMJD1C worked out at 0.548.

Sequence TTCACTTGCACAGTTAACTCGA showed a sensor-assay potency score (higher = more potent) with JAM3 of 0.721.

With TATCTGTGTAATAAAATCCGTG, in the experiment with JMJD8, the sensor-assay potency score (higher = more potent) was -0.911.

For TATACATAGTTTATGTTCCTGG, the sensor-assay potency score (higher = more potent) with JMJD8 is -0.256.

Consider TAGTCTTGAAGTCTTCTCCTGA, for which the sensor-assay potency score (higher = more potent) in the experiment with JMJD1C was determined as 0.704.

Regarding ATCTATTCTAACTACTCCGTTT, the sensor-assay potency score (higher = more potent) with JMJD1C was -1.09.

Turning to TATCTGTTCATAACAAACAAAC, the sensor-assay potency score (higher = more potent) in the experiment with JDP2 was -1.71.

As for TAGATCACTTCTGAGTACCCGG, the sensor-assay potency score (higher = more potent) with JMJD8 is -0.223.

On to TAGCTCACTTTTCACGGGCTGG, for which, in the experiment with JDP2, the sensor-assay potency score (higher = more potent) was -0.699.

On to ATTGACAGAACTTATCACCTAT, for which, in the experiment with JMJD1C, the sensor-assay potency score (higher = more potent) stood at 0.441.

On to TTAGGAGTTACACACAACGGCC, for which the sensor-assay potency score (higher = more potent) in the experiment with JDP2 was -1.56.

TTTGGTTGCAACTCATGGCTTT yielded a sensor-assay potency score (higher = more potent) in the experiment with JDP2 of 0.0923.

With TTCAATTTTAAAACAACTGTTT, the sensor-assay potency score (higher = more potent) with JMJD1C is -0.691.

ATCTCTTGCAGCGTATCCCGGG: in the experiment with JOSD1, the sensor-assay potency score (higher = more potent) is -0.409.

Regarding TTTATACTGTATCACATCGAGT, in the experiment with JDP2, the sensor-assay potency score (higher = more potent) is -0.987.

For the sequence TATACTGTATCACATCGAGTGA, the sensor-assay potency score (higher = more potent) with JDP2 is -0.648.

For the sequence TAAACATTCGGTGAGTATGTGC, the sensor-assay potency score (higher = more potent) with JDP2 was -0.401.

For TTGTGAGGTGTCACCATGGTGT, the sensor-assay potency score (higher = more potent) in the experiment with JOSD1 was -0.922.

Regarding TATCTCTAGAACTCTTCCTTTC, the sensor-assay potency score (higher = more potent) with JMJD1C was -0.557.

For the sequence TTGTTGATGAAGTAGCCACGTC, the sensor-assay potency score (higher = more potent) with JAM3 is -0.698.

Consider TACAGCACCTCACCAGCCCGGA, for which the sensor-assay potency score (higher = more potent) in the experiment with JMJD8 is -0.942.

In the case of TTTGTGGTAGGAGTAGGTGTTG, in the experiment with JMJD8, the sensor-assay potency score (higher = more potent) was -1.04.

TTGAGCGTAGCATGCCACCAGC: in the experiment with JMJD8, the sensor-assay potency score (higher = more potent) was -0.983.

In the case of TTGTGGTAGGAGTAGGTGTTGG, in the experiment with JMJD8, the sensor-assay potency score (higher = more potent) is -1.22.

For the sequence TTTACATTTATCTTGGAGGTTT, the sensor-assay potency score (higher = more potent) in the experiment with JMJD1C is -0.435.

Regarding TTCCTGAGCTCGCTCTCGCCTC, in the experiment with JOSD1, the sensor-assay potency score (higher = more potent) was -1.09.

Turning to TTATTGACGCATTCATCTCTGA, the sensor-assay potency score (higher = more potent) with JMJD8 is -0.0992.

Turning to TTTCATTCTGAGTTCCATCCTC, the sensor-assay potency score (higher = more potent) in the experiment with JDP2 came out at 0.428.

For TAGCATGCCACCAGCGGTCGGG, the sensor-assay potency score (higher = more potent) in the experiment with JMJD8 is -0.51.

Turning to TCTTCTTGTTCCGGCATCGGGC, the sensor-assay potency score (higher = more potent) with JDP2 was -0.866.

Take ATAACAAACAAACCATAGCATA: the sensor-assay potency score (higher = more potent) with JDP2 is -1.75.

TAGGAGTAGGTGTTGGCGGTGC: the sensor-assay potency score (higher = more potent) with JMJD8 worked out at 0.392.

With TCAGCGAACAGATAGAACCAAA, in the experiment with KCND2, the sensor-assay potency score (higher = more potent) is -1.25.

For TTACTGAGTAAACCATTCCGTT, the sensor-assay potency score (higher = more potent) with KCND2 is -1.06.

For the sequence TAGACTGTGACCAGCACCTTGT, the sensor-assay potency score (higher = more potent) with KCNK6 is -0.385.

Take TGGAGGTCGGACACGTGGCGGA: the sensor-assay potency score (higher = more potent) with KCNK6 is -1.12.

Regarding TAGAAGGCATCCAAGAAGCTCC, the sensor-assay potency score (higher = more potent) in the experiment with KCNK6 is -0.185.

With TCGCTGGCCAGGTAGGAGCTGC, the sensor-assay potency score (higher = more potent) with KCNJ4 was -1.22.

TTAGCAAGCACGACCCGCCCCA: in the experiment with KCNK6, the sensor-assay potency score (higher = more potent) was -0.345.

With TCGCGCACCGAAATGACCGCGT, the sensor-assay potency score (higher = more potent) with KCNJ4 was -0.495.

In the case of TTGAGCACCTGCTTGATGAGGA, the sensor-assay potency score (higher = more potent) in the experiment with KCNK12 was determined as 0.236.

For the sequence TTGTAGTGGCTCTTCTCCTCGA, the sensor-assay potency score (higher = more potent) with KCNJ4 is -0.739.

TCGTTGAGGTGCGAACGGCGGC: the sensor-assay potency score (higher = more potent) in the experiment with KCNK12 is -1.1.

Consider TAGTCCACCTTGTAGTGGCTCT, for which the sensor-assay potency score (higher = more potent) with KCNJ4 is -0.556.

Values taken from the OligoGym collection.
